Assay outcomes (PubChem)
Compounds with a hit are over-represented: about 2.9% of the library has one in this group of screens.
HePTP inh = inhibitors of human HePTP phosphatase; P35236; inhibition, % at 20 µM; AID 521; actives 0.64% (n = 110,000); recombinant HePTP phosphatase activity, OD absorbance; in the data active = inhibition above about 50%;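 note: plate controls were vehicle for no effect and reference inhibitor for full effect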
Target sequence (P35236 whole entry, looked up): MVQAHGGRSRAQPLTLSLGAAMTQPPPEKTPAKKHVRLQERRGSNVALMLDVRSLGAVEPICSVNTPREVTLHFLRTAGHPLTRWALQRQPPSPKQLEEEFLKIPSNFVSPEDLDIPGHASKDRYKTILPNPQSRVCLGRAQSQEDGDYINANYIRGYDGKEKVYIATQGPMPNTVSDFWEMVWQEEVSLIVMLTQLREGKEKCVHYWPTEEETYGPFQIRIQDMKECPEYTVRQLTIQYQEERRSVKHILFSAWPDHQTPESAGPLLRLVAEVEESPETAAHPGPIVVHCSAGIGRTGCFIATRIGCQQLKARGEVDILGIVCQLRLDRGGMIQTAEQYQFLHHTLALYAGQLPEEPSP
Smad3 inh = Smad3 (human) transcription factor binding inhibition; TR-FRET Smad3/Dy647-FoxH1 peptide binding, europium anti-His; inhibition, % at 25 µM; P84022; actives 0.29% (n = 88,000); AID 630;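 active = compounds that reduce the energy-transfer binding signal between the protein and its labelled peptide by more than half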;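 note: 0% = Smad3 plus labelled peptide maximal FRET and 100% = peptide-only background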
Candida biofilm = kills Candida albicans biofilms; C. albicans biofilm + clotrimazole, Alamar Blue; inhibition, % at 6 µM; actives 0.14% (n = 85,000); AID 834;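 active = inhibition above 20%; inactive = inhibition below 20%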;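 note: preformed 24 hr biofilms exposed to compound for 48 hr; 0% = biofilm without compound and 100% = blank killed by clotrimazole plus chlorhexidine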
ERb coact inh = blocks coactivator binding to human estrogen receptor beta; Q92731; TR-FRET ER-beta LBD / SRC1-Cy5 peptide binding; receptor agonist-loaded with 1 µM estradiol; inhibition, % at 25.6 µM; actives 1.3% (n = 86,000);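 active = compounds whose percent inhibition of the receptor-coactivator binding signal exceeds about 50% in the single-dose screen, limit read from the data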;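 note: 0% = receptor plus peptide wells without compound and 100% = peptide-only wells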
ERa coact inh = blocks coactivator binding to human estrogen receptor alpha | P03372 | TR-FRET ER-alpha LBD / SRC-1 peptide, estradiol-bound | inhibition, % at 25.6 µM | actives 1.7% (n = 86,000) | AID 629; in the data active = inhibition above about 50%;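 note: 0% = receptor plus peptide control and 100% = peptide only without receptor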
ERa coact pot = ER-alpha (human) coactivator binding potentiation; TR-FRET ERalpha-LBD/SRC-Cy5 coactivator binding, 2 h; 100 = basal binding, no effect; P03372; AID 639; coactivator binding (% of control), % at 25.6 µM; actives 1.3% (n = 86,000); in the data active = activity above about 200%;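 note: binding measured in presence of low estradiol as agonist stimulus; 0% = peptide alone without receptor and 100% = receptor with peptide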
* marks the source's active call; other numbers are inactive results; [ ] = remark or other dose.

For CCOC(=O)N1CCN(c2cc(=O)n(-c3ccccc3Cl)c(=O)[nH]2)CC1 the results were HePTP inh -2.6, Smad3 inh -5.2, Candida biofilm 2.1, ERb coact inh 74.5*[fluorescence artefact?], ERa coact inh 0.0 and ERa coact pot 123.3.
Screening O=C(CCn1nc(-c2ccc(Cl)cc2)ccc1=O)NCCCN1CCCCCC1 returned HePTP inh 4.8, Smad3 inh 1.6, Candida biofilm 1.2, ERb coact inh 31.4, ERa coact inh 74.3*[fluorescence artefact?] and ERa coact pot 98.9.
Screening CC(=O)c1cc(Cn2cnc([N+](=O)[O-])n2)cs1 returned HePTP inh 5.2.
COC(=O)C1=C(O)/C(=C\c2ccc(CNC(=O)C(=O)Nc3ccc(C)cc3)o2)N=C1C was read as Smad3 inh -16.9, Candida biofilm 2.4, ERb coact inh 42.7, ERa coact inh 72.3*[fluorescence artefact?] and ERa coact pot 36.5.
Cc1ccccc1C(=O)NNC(=O)c1ccc([N+](=O)[O-])cc1 was read as HePTP inh -25.2.
For O=C(/C=C/c1ccc(-c2ccccc2Br)o1)c1ccc(Cl)cc1 the results were HePTP inh -0.3.
CCN(CC)c1ccc(NC(=O)c2cnc3ccccn3c2=O)c(C)c1 was read as HePTP inh 4.1, Smad3 inh -1.5, Candida biofilm -2.8, ERb coact inh -1.2, ERa coact inh -40.7 and ERa coact pot 628.6*[fluorescence artefact?].
For Cc1cc(C)c(C)c(C(=O)CSc2nnc(-c3ccc4[nH]c(C)c(C)c4c3)o2)c1C the results were Smad3 inh -11.7, Candida biofilm 4.2, ERb coact inh -5.7, ERa coact inh -8.5 and ERa coact pot 103.3.
Screening CCOC(=O)Cn1c(CN2CCN(c3cccc(Cl)c3)CC2)nc2c1c(=O)[nH]c(=O)n2C returned HePTP inh 15.2, Smad3 inh -5.8, Candida biofilm 7.3, ERb coact inh 70.7*[fluorescence artefact?], ERa coact inh -3.3 and ERa coact pot 123.3.
O=C1N=C(c2ccccc2)S/C1=C\c1ccccc1 was read as HePTP inh 1.3.
`COc1ccc(C)cc1NC(=O)c1cc2c(CO)cnc(C)c2oc1=N` gave HePTP inh -1.4, Smad3 inh 48.7, Candida biofilm 0.1, ERb coact inh 14.2, ERa coact inh -28.2 and ERa coact pot 239.2*[fluorescence artefact?].
Screening COc1cc([N+](=O)[O-])ccc1NC(=S)NC(=O)c1ccc(Cl)cc1 returned HePTP inh 5.5.
`CCOc1ccc(-n2c(Cc3cc(=O)[nH]c(=O)[nH]3)nnc2SCC(=O)OC)cc1` gave HePTP inh -4.4, Smad3 inh 1.4, Candida biofilm 2.4, ERb coact inh -14.2, ERa coact inh -0.9 and ERa coact pot 89.4.
Screening CCN(c1ccccc1)S(=O)(=O)c1cc(C(=O)O)ccc1C returned Smad3 inh 15.4, Candida biofilm 6.6, ERb coact inh 73.8*, ERa coact inh 75.7* and ERa coact pot 12.1.
`CCOC(=O)c1sc(=NC(=O)c2ccc(OC)c(OC)c2)n(C)c1C` gave HePTP inh 9.2, Smad3 inh -125.9, Candida biofilm -5.2, ERb coact inh 29.4, ERa coact inh -53.5 and ERa coact pot 429.2*[fluorescence artefact?].
CCOC(=O)c1ccc(NC(=O)c2cc(Cl)ccc2OC)cc1 was read as HePTP inh -14.0.
Screening COc1ccccc1C(=O)Nc1c2c(nn1-c1cccc(C)c1C)CS(=O)(=O)C2 returned HePTP inh 9.0, Smad3 inh 3.1, Candida biofilm 11.2, ERb coact inh -5.7, ERa coact inh 31.9 and ERa coact pot 410.2*[fluorescence artefact?].
Screening Cc1nnc(Sc2nc(Sc3nnc(C)s3)nc(N3CCN(C)CC3)n2)s1 returned HePTP inh 1.4, Smad3 inh 2.6, Candida biofilm 4.7, ERb coact inh 60.5*[fluorescence artefact?], ERa coact inh -13.7 and ERa coact pot 110.6.
`COc1ccccc1NC(=O)c1cc(Cl)ccc1NC(=O)c1ccco1` gave HePTP inh 2.0, Smad3 inh -4.8, Candida biofilm 3.1, ERb coact inh -10.4, ERa coact inh -10.3 and ERa coact pot 96.4.
`COc1ccc(-c2nnc(SCC(=O)N3CCCC3)o2)cc1OC` gave Smad3 inh 6.9, Candida biofilm 4.0, ERb coact inh -28.0, ERa coact inh -21.6 and ERa coact pot 118.9.
`O=C(Cc1cccs1)N1CCN(c2ccc(F)cc2)CC1` gave Smad3 inh 6.1, Candida biofilm 3.6, ERb coact inh -6.8, ERa coact inh -6.4 and ERa coact pot 110.8.
c1coc(-c2nc(-c3ccco3)c(-c3ccco3)nc2-c2ccco2)c1 was read as Smad3 inh 17.9, Candida biofilm 8.2, ERb coact inh 85.5*[fluorescence artefact?], ERa coact inh 87.0*[fluorescence artefact?] and ERa coact pot 10.1.
Screening O=C1c2ccc(Oc3ccc4c(c3)C(=O)N(Cc3cccnc3)C4=O)cc2C(=O)N1Cc1cccnc1 returned HePTP inh 7.2.
